Calls of active or inactive are those of the source. Unless noted, the rule behind the calls is not given here.
Experiments:
[1] = resazurin metabolic signal in HepG2 cells – cell-based, resazurin fluorescence, 24 h, PK04 Diversity Set, profiling panel (AID 1172); details: HepG2 viability, higher = more signal; note: test concentration not given here
[2] = budding yeast growth changes without added modifier – OD600, strain BY4716, 24 h, basal condition, primary screen (AID 1173); details: S. cerevisiae BY4716 growth, OD600, 24 h; higher = more signal, called active from +8 up or from −8 down
[3] = viability profiling in MM1S myeloma cells – cell-based, resazurin fluorescence, basal, 24 h, PK04 Diversity Set, profiling panel (AID 1174); details: higher = more signal, called active from +8 up or from −8 down;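 note: MM1S multiple myeloma cell line; test concentration not given here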
[4] = biological target: Dihydroorotate dehydrogenase (quinone), mitochondrial (Plasmodium falciparum (isolate 3D7)) (UniProt Q08210); test: inhibition of P. falciparum DHODH – biochemical, C-terminal His tag, absorbance 600 nm, primary screen (AID 1175); details: PfDHODH enzyme, DCIP absorbance 600 nm; higher = more signal, called active from +8 up or from −8 down;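 note: recombinant parasite enzyme with a five histidine tag at its C terminus; test concentration not given here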
Sequence of Dihydroorotate dehydrogenase (quinone), mitochondrial (Plasmodium falciparum (isolate 3D7)) (Q08210 whole entry, looked up): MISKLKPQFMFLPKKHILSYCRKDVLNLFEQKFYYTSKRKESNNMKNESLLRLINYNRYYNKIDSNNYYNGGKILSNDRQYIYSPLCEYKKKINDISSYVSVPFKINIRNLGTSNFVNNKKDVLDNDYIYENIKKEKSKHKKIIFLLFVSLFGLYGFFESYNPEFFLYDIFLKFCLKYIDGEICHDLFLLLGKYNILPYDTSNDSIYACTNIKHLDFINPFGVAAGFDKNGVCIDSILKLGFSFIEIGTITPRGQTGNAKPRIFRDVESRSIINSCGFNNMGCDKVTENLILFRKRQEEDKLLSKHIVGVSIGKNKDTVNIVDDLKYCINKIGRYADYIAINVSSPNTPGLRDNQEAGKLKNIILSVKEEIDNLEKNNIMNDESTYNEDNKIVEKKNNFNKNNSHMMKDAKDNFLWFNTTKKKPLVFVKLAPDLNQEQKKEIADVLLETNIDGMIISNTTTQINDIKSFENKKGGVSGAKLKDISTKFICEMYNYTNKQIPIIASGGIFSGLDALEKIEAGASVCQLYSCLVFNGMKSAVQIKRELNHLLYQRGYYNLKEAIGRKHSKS

[5] = inhibition of PAO1 biofilm formation – strain PAO1, LB-PBS medium, absorbance 600 nm, primary screen (AID 1176); note: test concentration not given here; details: P. aeruginosa PAO1 growth/biofilm, A600, 12 h; higher = more signal
[6] = growth modulation of vineyard yeast isolate – strain RM11-1a, OD600, basal, 24 h, primary screen (AID 1177);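 note: cultures grown under basal conditions with no added stressor; test concentration not given here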; details: S. cerevisiae RM11-1a growth, OD600, 24 h; higher = more signal, called active from +8 up or from −8 down
[7] = growth of efflux-deficient E. coli DRC39 – strain DRC39, OD650, 24 h, E. coli filamentation inducers, primary screen (AID 1178);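 note: growth measured as culture turbidity by optical density at 650 nm; test concentration not given here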; details: E. coli DRC39 acrAB, higher = more signal, called active from +8 up or from −8 down
[8] = growth of efflux-deficient E. coli DRC39 – strain DRC39, OD650, 48 h, E. coli filamentation inducers, primary screen (AID 1179);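 note: screen aims at cell division blockers that make cells filament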; details: E. coli DRC39 delta-acrAB growth, higher = more signal, called active from +8 up or from −8 down
[9] = viability profiling in RPMI8226 myeloma cells – cell-based, resazurin fluorescence, basal, 24 h, PK04 Diversity Set, profiling panel (AID 1180); details: higher = more signal;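 note: RPMI8826 multiple myeloma cell line at 5000 cells per well; test concentration not given here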
[10] = biological target: E3 ubiquitin-protein ligase XIAP (Homo sapiens) (UniProt P98170); test: small molecules binding XIAP protein – biophysical, small-molecule microarray, fluorescence 635 nm, primary screen (AID 1181); details: higher = more signal;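 note: score merges 667 nm emission and signal to noise over triplicate slides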
Sequence of E3 ubiquitin-protein ligase XIAP (Homo sapiens) (P98170 whole entry, looked up): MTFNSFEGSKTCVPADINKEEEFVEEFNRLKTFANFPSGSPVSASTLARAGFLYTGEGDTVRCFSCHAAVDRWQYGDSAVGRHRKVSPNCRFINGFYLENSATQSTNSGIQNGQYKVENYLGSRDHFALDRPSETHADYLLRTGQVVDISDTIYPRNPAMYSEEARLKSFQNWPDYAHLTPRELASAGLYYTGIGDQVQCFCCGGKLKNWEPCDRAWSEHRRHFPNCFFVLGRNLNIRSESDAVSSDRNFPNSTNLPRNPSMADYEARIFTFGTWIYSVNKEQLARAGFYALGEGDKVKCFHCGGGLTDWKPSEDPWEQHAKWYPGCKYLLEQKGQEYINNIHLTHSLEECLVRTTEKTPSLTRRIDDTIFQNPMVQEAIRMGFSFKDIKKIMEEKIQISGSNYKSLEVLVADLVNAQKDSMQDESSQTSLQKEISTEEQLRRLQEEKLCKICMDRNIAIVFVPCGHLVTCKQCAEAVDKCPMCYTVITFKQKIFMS

SMILES | z-score [1] | z-score [2] | z-score [3] | composite z-score [4] | z-score [5] | z-score [6] | z-score [7] | z-score [8] | z-score [9] | composite z-score [10]
O=C(NN=C1C[C@@H](O)[C@@H](O)[C@@H]2[C@@H]3C(=O)N(c4ccc(F)cc4F)C(=O)[C@@H]3CC[C@H]12)OCc1ccccc1 | 2.08 | -0.814 (inactive) | 1.23 (inactive) | -0.25 (inactive) | -0.258 (inactive) | -1.35 (inactive) | 0.574 (inactive) | 0.573 (inactive) | 0.86 | -0.152
COc1ccc2c(c1)O[C@@H](c1cccc(C(F)(F)F)c1)[C@H](O)C2=O | 0.669 | -14.3 (active) | -0.104 (inactive) | -0.445 (inactive) | 0.699 (inactive) | -1.04 (inactive) | 1.23 (inactive) | 1.34 (inactive) | 0.8 | 0.0223
CC(=O)OC[C@H]1O[C@@H](ON=C2[C@H]3CCn4c(=O)n(-c5ccccc5)c(=O)n4[C@H]3[C@H](O)[C@@H]3O[C@H]23)[C@H](OC(C)=O)[C@@H](OC(C)=O)[C@@H]1OC(C)=O | -0.779 | -0.499 (inactive) | -0.718 (inactive) | -1.44 (inactive) | -0.443 (inactive) | -0.184 (inactive) | 0.435 (inactive) | 0.381 (inactive) | -1.1 | -0.174
CC(CCC(=O)OC[C@H]1O[C@H](C#Cc2ccccc2)C=C[C@@H]1Oc1ccc(C)cc1)=NOC(C)CN1CCCCc2nc(C)c(C)cc21 (stereo not given in full) | 0.172 | 0.546 (inactive) | -0.0229 (inactive) | -0.669 (inactive) | 0.311 (inactive) | 0.46 (inactive) | 0.125 (inactive) | -0.116 (inactive) | 0.304 | -0.102
COC(=O)CC=C[C@@H](C)[C@@H](C=NOC[C@@H](O)COCc1ccco1)NS(=O)(=O)c1ccc(C)cc1 | -0.8 | 0.0959 (inactive) | -0.309 (inactive) | 0.444 (inactive) | -0.312 (inactive) | 0.186 (inactive) | 0.388 (inactive) | 0.124 (inactive) | -0.974 | -0.309
COCOc1ccc(Br)cc1C(=O)C=Cc1ccc2c(c1)OCO2 | -2.37 | -3.33 (inactive) | -3.86 (inactive) | -1.1 (inactive) | 1.01 (inactive) | 0.616 (inactive) | 0.725 (inactive) | 0.253 (inactive) | -3.36 | -0.0076
COc1ccc(COC(=O)NN=C2C[C@@H](O)[C@@H](O)[C@@H]3[C@@H]4C(=O)N(C[C@@H]5CCCO5)C(=O)[C@@H]4CC[C@H]23)cc1 | -0.161 | 1.29 (inactive) | 0.0829 (inactive) | -0.395 (inactive) | -0.0485 (inactive) | 0.293 (inactive) | 0.16 (inactive) | 0.0875 (inactive) | -0.631 | 0.0679
CC(=O)OC[C@H]1O[C@H](CC=NOC[C@@H](O)[C@H]2O[C@@H]3OC(C)(C)O[C@@H]3[C@H]2O)C=C[C@@H]1OC(C)=O | 0.287 | 0.933 (inactive) | -1.15 (inactive) | 0.189 (inactive) | -0.124 (inactive) | 1.08 (inactive) | 0.644 (inactive) | -0.717 (inactive) | -0.754 | 0.013
CCOC(=O)[C@H](Cc1ccccc1)NC(=O)CCC1CC(OC(=O)NCc2ccc3c(c2)OCO3)CC2(CCCC(COC(=O)NCCOc3ccccc3)O2)O1 (stereo not given in full) | 0.425 | -1.24 (inactive) | 0.975 (inactive) | -1.76 (inactive) | -0.102 (inactive) | 0.0995 (inactive) | 0.662 (inactive) | 0.181 (inactive) | 0.579 | -0.0832
COC(=O)CC=C[C@@H](C)[C@@H](C=NOC[C@@H](O)[C@H]1O[C@@H]2OC(C)(C)O[C@@H]2[C@H]1O)OC | -0.904 | -0.385 (inactive) | -0.311 (inactive) | 0.757 (inactive) | -0.525 (inactive) | 0.442 (inactive) | 0.404 (inactive) | 0.493 (inactive) | -1.51 | -0.158
CON=C(C)CCN1CCCCc2nc(C)c(C)cc21 | -0.18 | -0.571 (inactive) | 0.183 (inactive) | -1.07 (inactive) | 0.323 (inactive) | -0.11 (inactive) | 0.852 (inactive) | -0.78 (inactive) | 0.6 | 0.496
CCOC(=O)[C@H](CC(C)C)NC(=O)CCC1CC(OC(=O)NCCc2ccc(F)cc2)CC2(CCCC(COC(=O)NCCCN3CCCC3=O)O2)O1 (stereo not given in full) | 0.653 | -0.796 (inactive) | 0.469 (inactive) | 0.0102 (inactive) | 0.909 (inactive) | -0.129 (inactive) | 0.698 (inactive) | -0.405 (inactive) | 1.32 | -0.179
CO[C@H]1COC(=O)[C@H](C)COC(=O)[C@H](C)NC(=O)CC=C[C@H]1C | 0.377 | -1.32 (inactive) | 1.13 (inactive) | 0.0315 (inactive) | -0.826 (inactive) | -0.419 (inactive) | 0.91 (inactive) | -0.193 (inactive) | 1.03 | -0.0525
CON=C(C)CCN1CCc2nc(-c3ccccc3)c(-c3ccccc3)cc2C1 | 1.86 | -6.56 (inactive) | -0.217 (inactive) | -0.467 (inactive) | 0.958 (inactive) | 0.886 (inactive) | 0.83 (inactive) | -2.48 (inactive) | 1.14 | -0.0115
CC(C)=NOC(C)CN1CCCCc2nc(C)c(C)cc21 (stereo not given) | -0.724 | 0.0416 (inactive) | -0.408 (inactive) | -0.241 (inactive) | 0.547 (inactive) | 0.113 (inactive) | 0.668 (inactive) | -0.562 (inactive) | -0.491 | 0.111
CCc1cc2c(nc1CC)CCN(CCC(C)=NOCC[C@@H]1C=C[C@H](OC(C)=O)[C@@H](COC(C)=O)O1)C2 | 0.0383 | 0.859 (inactive) | -0.123 (inactive) | 0.903 (inactive) | 0.122 (inactive) | 1.23 (inactive) | -0.157 (inactive) | -1.33 (inactive) | 0.154 | -0.212
CC(CCN1CCCCc2nc(C)c(C)cc21)=NOC[C@@H](O)[C@H]1O[C@@H]2OC(C)(C)O[C@@H]2[C@H]1O | -0.825 | -0.546 (inactive) | -1.03 (inactive) | -0.183 (inactive) | 0.335 (inactive) | -0.382 (inactive) | 0.78 (inactive) | -0.887 (inactive) | -0.216 | -0.0323

Reference: PubChem BioAssay
